Screening results as filed in PubChem.
Sfp inh: inhibitors of Bacillus subtilis Sfp phosphopantetheinyl transferase. 310,000 compounds, 3.5% hits. Biochemical Sfp PPTase activity, qHTS. Potency, µM, inactives show largest response in the series, negative = inhibition, hits mostly inhibitors;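 also: the enzyme is Sfp with the accession as filed and its product quenches rhodamine fluorescence; potency is read from the fitted curve at half-maximal effect; 0% = enzyme reaction without inhibitor and -100% = no enzyme wells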
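Fluorescence-quenching assay with 15 nM Sfp, 5 uM rhodamine-CoA and 12.5 uM BHQ-2-labelled ybbR peptide in pH 7.6 Hepes/MgCl2 buffer. Enzyme was pre-incubated with compound for 15 min at room temperature. Rate was taken from the 30-min fluorescence change (525/598 nm).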
G9a inh: inhibitors of human histone lysine methyltransferase G9a | Q96KQ7 | G9a H3K9 monomethylation, AlphaScreen, 2 h | Potency, µM (titrated, usually from 102 µM), for inactives: at the highest dose activity, negative = inhibition, most hits filed as inhibitors | 350,000 compounds, 8.8% hits | AID 504332; also: potency is read from the fitted curve at half-maximal effect; nearly all actives have a fitted effect of over 75% in size
Target sequence (Q96KQ7 913-1193 limits assumed): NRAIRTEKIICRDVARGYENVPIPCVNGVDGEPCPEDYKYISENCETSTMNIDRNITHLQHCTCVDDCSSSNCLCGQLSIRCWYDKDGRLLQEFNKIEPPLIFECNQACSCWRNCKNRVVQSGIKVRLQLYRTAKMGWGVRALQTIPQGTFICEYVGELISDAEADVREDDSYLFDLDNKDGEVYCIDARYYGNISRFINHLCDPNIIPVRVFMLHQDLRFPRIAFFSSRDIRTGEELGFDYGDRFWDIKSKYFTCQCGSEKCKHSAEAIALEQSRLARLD
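Using a bead-based AlphaScreen, monomethylated H3K9 product from 2 h room-temperature reactions (G9a 20 nM, peptide 500 nM, SAM 20 uM) was detected with 0.5 ug/mL rabbit anti-H3K9me1 antibody.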
Tau fibril ThT: inhibitors of human tau fibril formation, thioflavin T binding; 270,000 compounds, 2.1% hits; AID 1460; recombinant tau K18 P301L, heparin-induced fibrillization, ThT fluorescence; Potency, µM (top dose mostly 57.4 µM), without a hit: top-dose activity, negative = inhibition, actives largely listed as inhibitors; P10636; also: potency is read from the fitted curve at half-maximal effect; nearly all actives have a fitted effect of over 55% in size
Target sequence (P10636 561-689 P618L limits assumed): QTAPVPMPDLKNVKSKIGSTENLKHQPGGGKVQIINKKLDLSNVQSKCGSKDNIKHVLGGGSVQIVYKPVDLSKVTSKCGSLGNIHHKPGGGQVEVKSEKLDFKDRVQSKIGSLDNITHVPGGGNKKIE
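Heparin-induced fibrillization of the P301L-mutant K18 repeat-domain fragment of human tau was followed by ThT binding in quantitative high-throughput format.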
Tau FP inhib: blocks human tau fibril formation measured by polarization | AID 1468 | P10636 | Potency, µM (highest dose often 57.7 µM), without a hit: at the highest dose activity, negative = inhibition, usual class: inhibitors | 280,000 compounds, 0.39% hits | K18 P301L tau heparin fibrillization, Alexa594 FP, 6 h; also: potency is read from the fitted curve at half-maximal effect; nearly all actives have a fitted effect of over 55% in size
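Read-out: fluorescence polarization of Alexa 594-labeled tau (0.24 uM), 555 nm excitation, 632 nm emission. Mixtures held 15 uM unlabeled K18 P301L, compound and 20 uM heparin, pH 7 acetate buffer, incubated 6 hr at 37 C.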
Tau fluor cs: counter-screen for tau fibril formation inhibitors | tau K18 P301L Alexa594 fluorescence, heparin fibrillization | Potency, µM (doses to about 57.7 µM), inactives show at the top dose activity change, negative = decrease | 280,000 compounds, 0.93% hits | AID 1463; also: potency is read from the fitted curve at half-maximal effect; nearly all actives have a fitted effect of over 55% in size
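Human tau K18 P301L (15 uM unlabeled, 0.24 uM Alexa 594-labeled) in 100 mM sodium acetate pH 7 with 20 uM heparin, 6 hr at 37 C. ThT 30 uM added, 1 hr ambient; Alexa 594 FP and total fluorescence read at 555/632 nm.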
FBPA coupling cs: inhibits coupling enzyme system, counter-screen for aldolase hits | 290,000 compounds, 0.67% hits | coupling enzyme system counterscreen, AmpLite Red fluorescence | activity change, negative = inhibition, % at 58.2 µM, hits read low | AID 2472; in the data active = activity change below about -30%
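Counterscreen of the coupled detection system alone, without aldolase: glyceraldehyde-3-phosphate coupling enzymes plus AmpLite Red readout. Compounds at 57.5 uM final, 10 min RT preincubation, 20 min RT reaction, fluorescence 525/598 nm.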
An asterisk follows results filed as active; ? = inconclusive; / = no result given; [ ] = dose if it differs, or a comment. Only some compounds are listed: those with a hit (about 11% of all), similar ones and a draw of the others. Unless noted, calls follow the shape of the dose curve; as a rule, active = well fitted curve in the direction sought with a large enough effect; inconclusive = small, poorly fitted or top-dose-only effect, or another doubt; inactive = no such curve, though single readings can be large; an effect the other way counts as inactive or inconclusive. Unless noted, % is scaled to controls: 0 for no effect and ±100 for the full control effect.

SMILES	Sfp inh	G9a inh	Tau fibril ThT	Tau FP inhib	Tau fluor cs	FBPA coupling cs
Cc1sc(-c2ccccn2)nc1OC(=O)c1ccc(Cl)c(Cl)c1	-7.3%	39.8µM*	-9.0%	-6.6%	-8.0%	1.9
C/C(CCC(=O)OC[C@@H]1O[C@H](C#Cc2ccccc2)C=C[C@@H]1Oc1ccc(C)cc1)=N/O[C@@H](C)CN1CCCc2nc(C)c(C)cc21	-10.7%	/	-11.6%[11.5 µM]	0.1%[11.6 µM]	-10.2%[11.6 µM]	3.1
CC1CCC/C(=N\Nc2ccc(Cl)c(C(=O)O)c2)C1 (stereo not drawn)	-1.3%	7.94µM*	?	-3.1%	-7.1%	1.2
COC(=O)c1ccc(CN(Cc2ccc(OC)c(OC)c2)S(=O)(=O)c2cc(C(=O)Nc3cccc(C)c3)ccc2F)cc1	/	-1.8%[59 µM]	3.9%	?	-20.6%	/
CCOc1cc(/C=C/c2cc(C(F)(F)F)[nH]c(=O)n2)ccc1O	-9.5%	-29.9%	14.1µM*	-7.9%	-15.5%	0.2
COc1cc2c(cc1OC)-c1cc(N3CCCCCC3)nc(=O)n1CC2	-4.5%	44.7µM*	?	11.3%	-3.9%	1.4
COc1cc2c(cc1OC)C(c1ccc(-c3ccc(Cl)c(Cl)c3)o1)=NCC2	20µM*	14.1µM*	11.2µM*	13.1%	?	0.1
CCCC(=O)Nc1ccc(-c2csc(N/N=C\c3ccncc3)n2)cc1	25.1µM*	/	/	?	15.8µM*[quencher]	-2.6
c1ccc(-n2cnnc2SCc2cn3ccccc3n2)cc1	-2.0%	50.1µM*	-0.8%	2.4%	1.8%	3.7
CC(C)(C)C(=O)[C@@H]1[C@@H]2C(=O)N(Cc3ccccc3)C(=O)[C@@H]2[C@H]2c3ccccc3C=CN12	-7.0%	10µM*	?	4.8%	-18.9%	-12.1
Clc1ccc2[nH]c3c(c2c1)CCc1cn[nH]c1-3	12.7%	35.5µM*	?	-13.2%	8.91µM*[quencher]	-0.8
CSc1ccc(CCNC(=O)c2csc3c2CCCCC3)cc1	/	14.4%[59 µM]	-9.1%	-7.7%	-13.7%	/
O=C(OCc1cc(=O)n2nc(-c3cccs3)sc2n1)c1ccccc1Br	/	11.0%[59 µM]	?	1.4%	3.9%	/
COC(=O)c1nnc(-c2ccccc2)c(-c2ccccc2)n1	-15.9%	31.6µM*	0.7%	0.2%	0.4%	1.0
O=S(=O)(c1ccccc1)n1nc(-c2ccco2)nc1NCc1ccccc1	/	-39.6%[59 µM]	-2.3%	-8.1%	?	/
COc1ccccc1NC(=O)CON=C(N)CC(=O)NC1CCCCC1	/	15.2%[12.7 µM]	/	/	/	/
CC(C)(C)c1ccc(C(=O)NNc2ccc(F)cc2F)cc1	4.9%	22.4µM*	6.5%	8.7%	9.9%	0.6
Cc1ccc(OCC(=O)Nc2cccc(C(=O)OCc3cc(=O)n4cc(C)sc4n3)c2)cc1	/	7.6%[12.7 µM]	?	0.7%	-1.6%	/
CCNc1nc(Cl)nc(-c2cn(-c3ccccc3)c3ccccc23)n1	?	70.8µM*	-2.7%	-6.6%	-3.4%	0.3
O=C(O)[C@H](CC(=O)N1C[C@H]2CCCC[C@H]2C1)Cc1ccccc1	13.5%	5.4%[12.7 µM]	/	/	/	/
Cc1cc(Cl)ccc1N(CC(=O)NCc1ccc2c(c1)OCO2)S(C)(=O)=O	25.1%	/	-4.2%	-5.2%	-11.4%	-0.4
COc1ccc(/C=N/NC(=O)c2ccc(O)cc2O)cc1CSc1ccccn1	-8.0%	50.1µM*	1.7%	1.2%	-1.4%	1.0
NC(=O)c1ccc(NC(=O)CSC2=Nc3ccccc3C3CC=NN23)cc1 (stereo not drawn)	5.9%	12.6µM*	?	?	-15.7%	6.8
O=C1CC(NNc2nc3ccccc3s2)C(=O)N1c1ccccc1 (stereo not drawn)	3.8%	/	-12.3%	1.1%	-12.0%	-3.6
Cc1ccc(OCC(=O)Nc2ccc3nc(Nc4cccc(Cl)c4)cc(C)c3c2)cc1	/	3.0%[59 µM]	-10.7%	-10.0%	?	/
SMILES	Sfp inh	G9a inh	Tau fibril ThT	Tau FP inhib	Tau fluor cs	FBPA coupling cs
CN(Cc1ccccc1)C(=C(Cl)Cl)C(=C1NCCN1)[N+](=O)[O-]	-19.1%	25.1µM*	?	-10.7%	-11.6%	-0.4
COc1ccc(C(=O)N2CCN(Cc3ccccn3)CC2)cc1	56.2µM*	10µM*	/	/	/	3.3
O=C1CCCCCN1Sc1ccccc1	25.1µM*	10µM*	14.1µM*	?	-12.8%	-1.2
Cc1cc(OCc2nnc(SC(C)C(=O)O)n2Cc2ccccc2)ccc1Cl (stereo not drawn)	15.2%	-6.3%	-2.7%	10.1%	8.0%	13.2
CCOC(=O)c1c(N2C(=O)CC(Sc3ccccc3C(=O)O)C2=O)sc(C)c1C (stereo not drawn)	7.94µM*	/	/	-9.8%	-5.2%	13.0
CCNC(=S)N1CCN(CC)CC1	-17.0%	25.1µM*	-0.6%	1.0%	2.1%	3.5
COc1ccc(CNS(=O)(=O)c2ccc(-n3cnnn3)c(OC)c2)cc1	4.5%	50.1µM*	/	/	/	3.2
O=C(Nc1ccccc1Cl)N1CCN(c2ccc3nnc(-c4ccccc4)n3n2)CC1	6.0%	50.1µM*	?	9.5%	-14.3%	0.5
COc1ccc(Cl)cc1C(=O)NCc1nc(-c2cccc(C)c2)no1	/	9.0%[59 µM]	-11.8%	?	?	/
CN(C)c1cccc(C(=O)NCc2ccc(Cl)cc2)c1	13.4%	39.8µM*	-17.2%	2.8%	-21.3%	1.2
COc1ccc(C(=O)/C=C/c2cn(CC(O)CN3CCc4ccccc43)c3ccccc23)cc1OC (stereo not drawn)	/	?	?	5.9%	?	/
CC(=O)NC(Cc1cc(C)ccc1C)C(=O)N1CCN(C(=O)c2ccc([N+](=O)[O-])cc2)CC1 (stereo not drawn)	17.6%	-8.0%	/	/	/	1.5
O=C(Nc1cccc(C(=O)OCc2cc(=O)n3c4c(sc3n2)CCCC4)c1)c1ccccc1	/	15.9%[59 µM]	?	?	?	/
Nc1ccc(Nc2nc(-c3ccncc3)cs2)cc1	-4.0%	39.8µM*	?	7.0%	?	0.9
O=C1NC2(CCCCC2)C(=O)N1c1cccc(Cl)c1	2.3%	9.6%	/	/	/	3.3
COc1ccc(-c2nnc3ccc(SCC(=O)N4CCCC4)nn23)cc1	?	50.1µM*	2.6%	-3.4%	4.1%	-1.1
CC1=NN(c2ccc(Cl)cc2)C(=O)/C1=C\c1cccn1-c1ccc(S(N)(=O)=O)cc1	0.4%	10µM*	7.08µM*	10.8%	11.2µM*[quencher]	1.7
CN(C)CCCN(C(=O)c1ccc(S(=O)(=O)N2CCCCC2)cc1)c1nc2cc3c(cc2s1)OCO3	-13.6%	50.1µM*	/	/	/	-0.3
Cc1cc(O)c2ccccc2c1O	-8.3%	?	/	/	/	/
CCOc1cc(C2C3=C(CC(C)(C)CC3=O)OC3=C2C(=O)CC(C)(C)C3)cc([N+](=O)[O-])c1O	19.4%	?	?	4.1%	-11.0%	-0.2
Cc1ccc(-c2nc(C)sc2CC(=O)OCC(=O)Nc2cccc([N+](=O)[O-])c2)cc1	10.7%	-1.4%[59 µM]	-10.0%	-2.8%	?	3.2
CC1(c2ccc([N+](=O)[O-])cc2)NC(=O)NC1=O (stereo not drawn)	8.8%	11.1%	/	/	/	0.5
CC(=O)Nc1cc(NC(C)=O)c(N=Nc2ccccc2)cc1C	-2.4%	10.2%	/	12.0%	?	1.5
